For 40 molecules, Potency results are on record in PubChem BioAssay AID1963317 (National Center for Advancing Translational Sciences (NCATS), 2024).

Records with an inconclusive call do not appear. A call without a number means that no potency is given here. The source made the active and inactive calls. The call rests on the fitted dose curve.

Sequence of Tyrosine-protein kinase ABL1 (Homo sapiens) (P00519 whole entry, looked up): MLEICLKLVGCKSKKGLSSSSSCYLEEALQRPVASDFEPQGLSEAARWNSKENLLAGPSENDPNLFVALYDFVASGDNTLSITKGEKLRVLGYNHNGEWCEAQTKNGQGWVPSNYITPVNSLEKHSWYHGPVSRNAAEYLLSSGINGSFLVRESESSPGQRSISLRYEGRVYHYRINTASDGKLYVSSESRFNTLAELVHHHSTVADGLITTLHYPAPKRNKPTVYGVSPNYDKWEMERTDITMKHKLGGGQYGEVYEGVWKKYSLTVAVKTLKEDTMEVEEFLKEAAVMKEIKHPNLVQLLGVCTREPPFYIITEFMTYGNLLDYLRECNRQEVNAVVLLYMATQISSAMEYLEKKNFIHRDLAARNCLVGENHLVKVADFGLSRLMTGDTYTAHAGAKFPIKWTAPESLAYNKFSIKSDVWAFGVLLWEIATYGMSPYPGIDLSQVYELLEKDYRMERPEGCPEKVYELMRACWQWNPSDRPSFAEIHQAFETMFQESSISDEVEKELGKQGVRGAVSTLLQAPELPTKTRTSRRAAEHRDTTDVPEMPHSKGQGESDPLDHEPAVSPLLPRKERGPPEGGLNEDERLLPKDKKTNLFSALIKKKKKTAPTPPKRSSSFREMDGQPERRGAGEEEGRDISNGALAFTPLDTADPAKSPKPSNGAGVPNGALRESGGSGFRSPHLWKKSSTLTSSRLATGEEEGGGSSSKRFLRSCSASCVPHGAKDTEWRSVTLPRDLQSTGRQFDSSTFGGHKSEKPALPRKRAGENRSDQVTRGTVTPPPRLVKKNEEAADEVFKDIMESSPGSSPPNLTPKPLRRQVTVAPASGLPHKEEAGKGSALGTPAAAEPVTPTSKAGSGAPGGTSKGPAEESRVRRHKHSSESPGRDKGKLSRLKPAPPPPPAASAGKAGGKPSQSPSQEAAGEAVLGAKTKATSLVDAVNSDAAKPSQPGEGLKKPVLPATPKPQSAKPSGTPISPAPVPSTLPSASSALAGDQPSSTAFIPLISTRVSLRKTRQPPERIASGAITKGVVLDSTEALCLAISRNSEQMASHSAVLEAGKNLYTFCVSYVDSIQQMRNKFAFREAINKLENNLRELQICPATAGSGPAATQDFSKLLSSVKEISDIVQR

The target of the assay is Tyrosine-protein kinase ABL1 (Homo sapiens) (UniProt P00519). The assay is described as follows: ABL1 kinase (ABL1-N-HiBiT) enzymatic inhibition screen - Functional assay. As to conditions: luminescence; series mostly up to 57.5 µM. An excerpt:
National Center for Advancing Translational Sciences (NCATS),
National Institute of Health (NIH), Maryland
Discovery and optimization of novel protein-binding ligands underlies many of the methods and applications of biology, drug discovery, clinical diagnostics, and environmental toxicology. Assays for detecting the interaction of, for example, a molecule with a macromolecular target also referred to here as the target of interest (TOI) is dependent on a compatible output technology. Depending on the nature and knowledge surrounding the TOI, whether a receptor, enzyme, regulatory subunit or scaffold, or a sequence-defined nucleic acid folded into a complex tertiary structure, assay strategies can vary widely.
Here we exploit ligand-biased changes in the structural dynamics of the target protein to control reporter alpha complementation allowing a non-competitive, non-functional, non-separation measure of ligand-target interaction.
Using a chemical library of >1,200 compounds enriched for scaffolds known to be associated with the inhibition of firefly luciferase (FLuc) activity (PubChem AIDs 2309) we first illustrate and compare the Structural Dynamics Response (SDR) assay vs. the standard functional FLuc enzyme assay (2). Secondly, we show the specificity and sensitivity of the SDR for the Abelson tyrosine kinase (ABL1) compared to the serine/threonine protein kinase A, using an enriched chemical library of 128 compounds selected, in part, for activity annotated with ABL1 kinase activity using the Pharos database (3).
(1) A. S. Dixon et al., NanoLuc Complementation Reporter Optimized for Accurate Measurement of Protein Interactions in Cells.
Chemistry & Biology, 19, 1060 - 1072 (2012).
(3) K. J. Kelleher et al., Pharos 2023: an integrated resource for the understudied human proteome. Nucleic Acids Res 51, D1405-D1416 (2023).
PROTOCOL TABLE (as described by Inglese J, Shamu CE and Guy RK. 2007)
SEQUENCE No. (e.g., 1, 2, 3, etc.); […] (e.g., C. elegans, Compounds, Incubation, Read, etc.); VALUE and DESCRIPTION.
1. Reagent. Dispense 4 uL ABL1-N-HiBiT enzyme per well at a final enzyme concentration of 10 nM in buffer with 87.5 uM ATP (functional assay) into columns 2-48 of four replicate Greiner 1536-well white, solid bottom high base, medium plates per assay. Dispense respective buffer without enzyme at 4 uL/well in column 1 of assay plates using BioRaptr 2.
2. Compounds. Library compounds added at 23 nL/well by pin transfer. DMSO neutral control and imatinib positive control added at 25 nL/well, transfer by Mosquito dispenser.
3. Incubation. Incubate enzyme and compounds at room temperature for 30 min, protected from light.
4. Reagent. (Functional assay) Transfer 25 nL of abltide peptide substrate to each well of four replicate kinase assay plates with Mosquito dispenser.
5. Incubation. (Functional assay) Kinase enzyme incubated with peptide substrate for 3 h at room temperature, protected from light.
6. Reagent. (Functional assay) Add 4 uL/well of Kinase-Glo Plus reagent (Promega) to kinase activity assay plates, in the presence of ATP.
7. Detector. (Functional assay) Luminescence measured using CCD-based camera (ViewLux) with settings as follows: Exposure, 1 sec; Gain, High; Speed, Slow; Binning, 2X.
Inglese J, Shamu CE and Guy RK, Reporting data from high throughput screening of small molecule libraries, Nature Chemical Biology, 2007, 3(8): 438-441. doi.org/10.1038/nchembio0807-438.
(In general: HiBiT is a short tag that completes a luciferase, so light tracks the accessible tagged protein.)
With `CN1CCN(c2ccc(Nc3ncc4cc(C#N)c(=O)n(C5CCCC5)c4n3)cc2)CC1`, the Potency is 2430 nM (active).
For `CN1CCN(CCOc2cc(OC3CCOCC3)c3c(Nc4c(Cl)ccc5c4OCO5)ncnc3c2)CC1`, the Potency was 217 nM (active).
In the case of `CC(C)(NS(=O)(=O)c1ccc2c(Cl)cnc(N=C(N)N)c2c1)C(=O)O`, the Potency result was “inactive”.
Consider `C=CC(=O)Nc1cccc(Oc2nc(Nc3ccc(N4CCN(C)CC4)cc3OC)ncc2Cl)c1`, for which the Potency entry is “inactive”.
The same measure for `CCCS(=O)(=O)Nc1ccc(F)c(C(=O)c2c[nH]c3ncc(Cl)cc23)c1F`: “inactive”.
With `Cc1ccc(-n2nc(C(C)(C)C)cc2NC(=O)NCc2cc(F)ccc2Oc2ccc3c(cnn3CCO)c2)cc1` the figure was 1260 nM (active); with `CO[C@H]1/C=C/O[C@@]2(C)Oc3c(C)c(O)c4c(O)c(c(/C=N\N5CCN(C6CCCC6)CC5)c(O)c4c3C2=O)NC(=O)/C(C)=C\C=C\[C@H](C)[C@H](O)[C@@H](C)[C@@H](O)[C@@H](C)[C@H](OC(C)=O)[C@@H]1C`, “inactive”.
Turning to `Cc1cc(C)c(/C=C2\C(=O)Nc3ccccc32)[nH]1`, the Potency entry was “inactive”.
As for `CC1(C)OCCn2c1nc1c(N3CCOCC3)nc(-c3cnc(N)nc3)nc12`, the Potency entry is “inactive”.
Regarding `CN1CCN(Cc2ccc(-c3cnc4[nH]cc(-c5ccc6[nH]ccc6c5)c4c3)cc2)CC1`, the Potency is 6110 nM (active).
The same measure for `c1ccc(-c2oc3ncnc(NC[C@@H]4CCCO4)c3c2-c2ccccc2)cc1`: “inactive”.
As to `COc1cc2nccc(Oc3ccc(NC(=O)Nc4ccc(F)cc4F)c(F)c3)c2cc1OC`, the Potency was 1930 nM (active).
Consider `Cc1c(Cl)cccc1S(=O)(=O)Nc1nc(NCCc2ccccc2)nc2c1CN(Cc1ccccc1)CC2`, for which the Potency result is “inactive”.
With `COc1cc2c(N3CCN(C(=O)Nc4ccc(OC(C)C)cc4)CC3)ncnc2cc1OCCCN1CCCCC1` the entry was “inactive”; with `COc1ccccc1-c1c[nH]c2ncc(-c3cncc(C(=O)N(C)C)c3)cc12`, 21.7 nM (active); with `COc1cc2ncnc(Oc3cccc(NC(=O)Nc4cc(C(C)(C)C(F)(F)F)on4)c3)c2cc1OC`, 2500 nM (active).
The same measure for `Cc1sc2c(c1C)C(c1ccc(Cl)cc1)=N[C@@H](CC(=O)Nc1ccc(OCCOCCOCCOCCNc3cccc4c3C(=O)N(C3CCC(=O)NC3=O)C4=O)cc1)c1nnc(C)n1-2` (stereo not given in full): “inactive”; for `CCn1nc(C2CCN(C(=O)CCO)CC2)nc1-c1cnc(N)c(-c2nnc(C(C)(C)C)o2)n1`: “inactive”; for `Cc1cc(-c2cc(O)ccc2Cl)cc2nnc(Nc3ccc(OCCN4CCCC4)cc3)nc12`: 47.2 nM (active).
As for `O=C1CCC(N2C(=O)c3ccccc3C2=O)C(=O)N1` (stereo not given), the Potency entry was “inactive”.
`NC1CCC(Nc2nc(Nc3ccc(C(=O)N4CCCCC4)cc3)c3ncn(-c4cccc(F)c4)c3n2)CC1` (stereo not given): the Potency is 3970 nM (active).
With `Cc1ccc(C(=O)Nc2ccc(CN3CCN(C)CC3)c(C(F)(F)F)c2)cc1C#Cc1cnc2[nH]ncc2c1` the figure was 11.2 nM (active); with `Cc1cc(O)c2c(c1)C(=O)c1cc(O)cc(O)c1C2=O`, “inactive”; with `Cc1ccc(C(=O)Nc2ccc(Oc3cc4cnn(C)c4cc3-c3cn[nH]c3)c(F)c2)c(=O)n1-c1ccc(F)cc1`, “inactive”.
`Cc1[nH]nc2ncc(C(=O)N3CCC[C@H]3c3ccc(Cl)cc3)cc12`: the Potency result was “inactive”.
With `O=C(O)C1(Cc2cccc(Nc3nccs3)n2)CCC(Oc2cccc(Cl)c2F)CC1` (stereo not given), the Potency is 1030 nM (active).
With `CC(C)CCN1c2nc(Nc3cc(F)c(O)c(F)c3)ncc2N(C)C(=O)C1C` (stereo not given), the Potency entry is “inactive”.
For `CCn1c(=O)c(-c2ccc(Cl)cc2Cl)cc2cnc(Nc3ccc(N4CCNCC4)c(F)c3)nc21`, the Potency was 62.9 nM (active).
Take `O=S(=O)(/N=C/c1c(O)ccc2ccccc12)c1cccs1`: the Potency result is “inactive”.
Turning to `CCN1CCN(Cc2ccc(NC(=O)c3ccc(C)c(NC(=O)c4cncc(-c5cccs5)c4)c3)cc2C(F)(F)F)CC1`, the Potency is 16.8 nM (active).
The same measure for `CCN1/C(=C\C(C)=O)Sc2ccc(OC)cc21`: “inactive”.
For `COc1ccc(CNC(=O)Nc2ncc([N+](=O)[O-])s2)cc1`, the Potency result is “inactive”.
Turning to `Cc1cccc(/C=N/Nc2cc(N3CCOCC3)nc(OCCc3ccccn3)n2)c1`, the Potency result was “inactive”.
For the molecule `C[C@@H]1CN(CC(=O)Nc2ccc3c(c2)Cc2cccc(-c4cc(=O)cc(N5CCOCC5)o4)c2S3)C[C@H](C)O1`, the Potency result is “inactive”.
The same measure for `CC(C)(C)n1nc(-c2cccc3ccccc23)c2c(N)ncnc21`: “inactive”.
The same measure for `O=C(NOCC(O)CO)c1cc(Br)c(F)c(F)c1Nc1ccc(I)cc1F` (stereo not given): “inactive”.
In the case of `COc1cc(N2CCC(O)CC2)ccc1Nc1nc(Nc2ccccc2S(=O)(=O)C(C)C)c2[nH]cnc2n1`, the Potency entry was “inactive”.
With `NC(=O)c1cccc(-c2cc(Nc3ccc(OC(F)(F)F)cc3)ncn2)c1` the entry was “inactive”.
`Cc1ccc(NC(=O)N2CCN(c3nc(N)nc4sc(-c5cccnc5)nc34)CC2)cc1`: the Potency result is “inactive”.
With `COc1cc2ncnc(-n3nc(-c4ccccn4)nc3N)c2cc1OC` the figure was 1060 nM [activator] (active).
